High-throughput results as filed in PubChem.
Tau fibril FP = qHTS for Inhibitors of Tau Fibril Formation, Fluorescence Polarization. Microtubule-associated protein tau (Homo sapiens), P10636. K18 P301L tau heparin fibrillization, Alexa594 FP, 6 h. Potency, µM (highest dose often 57.7 µM), without a hit: top-dose activity, negative = inhibition, usual class: inhibitors. 0.39% of 280,000 active. AID 1468, 2008; active means well fitted curve in the direction sought with a large enough effect; inconclusive means small, poorly fitted or top-dose-only effect, or another doubt; inactive means no such curve, though single readings can be large; an effect the other way counts as inactive or inconclusive; further: nearly all actives have a fitted effect of over 55% in size
Target sequence (P10636 561-689 P618L limits assumed): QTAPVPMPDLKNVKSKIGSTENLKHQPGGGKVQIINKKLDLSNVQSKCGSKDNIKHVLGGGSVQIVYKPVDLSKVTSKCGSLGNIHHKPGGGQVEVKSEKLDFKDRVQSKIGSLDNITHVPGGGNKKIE
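Compound effects on tau fibrillization are measured by Alexa 594 fluorescence polarization (ex 555, em 632 nm). K18 P301L tau is used at 15 uM with 0.24 uM labeled tracer, and 20 uM heparin induces aggregation over 6 hr at 37 C.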
Tau fluor counter = Counterscreen qHTS for Inhibitors of Tau Fibril Formation, Fluorescence Polarization; 0.93% of 280,000 active; AID 1463, 2008; Potency, µM (series often up to 57.7 µM), for inactives: top-dose activity change, negative = decrease; tau K18 P301L Alexa594 fluorescence, heparin fibrillization; active means well fitted curve in the direction sought with a large enough effect; inconclusive means small, poorly fitted or top-dose-only effect, or another doubt; inactive means no such curve, though single readings can be large; an effect the other way counts as inactive or inconclusive; further: nearly all actives have a fitted effect of over 55% in size
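Human K18 P301L tau (15 uM unlabeled plus 0.24 uM Alexa 594-labeled, final) in 100 mM sodium acetate pH 7 was mixed with compound and 20 uM heparin and incubated 6 hr at 37 C.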
HPGD inh = qHTS Assay for Inhibitors of HPGD (15-Hydroxyprostaglandin Dehydrogenase); 15-hydroxyprostaglandin dehydrogenase [NAD(+)] (Homo sapiens), P15428; purified HPGD, NADH fluorescence kinetic, PGE2 substrate; Potency, µM, for the others: top-dose activity change, negative = inhibition, most hits filed as inhibitors; 4.3% of 150,000 active
Target sequence (P15428 whole entry, looked up): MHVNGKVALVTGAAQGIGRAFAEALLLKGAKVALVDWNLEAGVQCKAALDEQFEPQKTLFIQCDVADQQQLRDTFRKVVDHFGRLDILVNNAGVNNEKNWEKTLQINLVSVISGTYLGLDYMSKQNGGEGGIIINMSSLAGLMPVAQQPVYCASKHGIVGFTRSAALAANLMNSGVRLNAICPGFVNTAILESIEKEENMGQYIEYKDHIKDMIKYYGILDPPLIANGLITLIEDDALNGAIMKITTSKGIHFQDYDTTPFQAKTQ
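NADH formation kinetics: reaction with 30 uM PGE2 and 1 mM NAD+ (final), 20 nM enzyme, Tris-HCl pH 8 with Tween 20, after 15 min compound preincubation at room temperature. Fluorescence change, last versus first of five reads.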
KDM4E inh = qHTS Assay for Inhibitors of Human Jumonji Domain Containing 2E (JMJD2E); JMJD2E catalytic domain, FDH-coupled NADH fluorescence (FDH is formaldehyde dehydrogenase); Lysine-specific demethylase 4E (Homo sapiens), B2RXH2; Potency, µM (top dose mostly 57.1 µM), for inactives: at the top dose activity change, negative = inhibition, most hits filed as inhibitors; 1.6% of 230,000 active; AID 2147, 2009;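 further: 0% = wells with enzyme and -100% = buffer wells without enzyme; nearly all actives have a fitted effect of over 50% in size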
Target sequence (B2RXH2 1-337 limits assumed): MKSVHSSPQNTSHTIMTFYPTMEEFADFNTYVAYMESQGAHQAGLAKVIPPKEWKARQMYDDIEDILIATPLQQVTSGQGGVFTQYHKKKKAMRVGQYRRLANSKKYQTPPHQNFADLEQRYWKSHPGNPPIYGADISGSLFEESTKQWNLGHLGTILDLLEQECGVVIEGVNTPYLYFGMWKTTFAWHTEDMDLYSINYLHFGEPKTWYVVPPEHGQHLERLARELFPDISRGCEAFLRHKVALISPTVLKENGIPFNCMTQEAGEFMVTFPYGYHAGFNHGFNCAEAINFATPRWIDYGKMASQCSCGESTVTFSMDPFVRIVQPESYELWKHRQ
ALDH1A1 block = qHTS Assay for Inhibitors of Aldehyde Dehydrogenase 1 (ALDH1A1) | Potency, µM (doses to about 75.3 µM), for the others: at the top dose activity, negative = inhibition, most hits filed as inhibitors | Purified ALDH1A1, NADH fluorescence, propionaldehyde substrate | 7.3% of 220,000 active | AID 1030, 2008 | Aldehyde dehydrogenase 1A1 (Homo sapiens), P00352;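 further: plate controls were no enzyme wells and a reference inhibitor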
Tau ThT inhib = qHTS for Inhibitors of Tau Fibril Formation, Thioflavin T Binding; Microtubule-associated protein tau (Homo sapiens), P10636; recombinant tau K18 P301L (four-repeat tau fragment), heparin-induced fibrillization, ThT fluorescence; Potency, µM (titrated, usually from 57.4 µM), inactives show at the highest dose activity, negative = inhibition, most hits filed as inhibitors; 2.1% of 270,000 active; AID 1460, 2008; active means well fitted curve in the direction sought with a large enough effect; inconclusive means small, poorly fitted or top-dose-only effect, or another doubt; inactive means no such curve, though single readings can be large; an effect the other way counts as inactive or inconclusive; further: nearly all actives have a fitted effect of over 55% in size
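Aggregation was driven by heparin (20 uM final) acting on recombinant tau […] bearing P301L in 100 mM sodium acetate pH 7; fibrils were detected with Thioflavin T.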
* = called active by the depositor; ? = inconclusive; / = no result shown; ! = not active in a repeat; [ ] = another dose, or the depositor's remark. Shown are actives, neighbours in structure and some others; about 9.9% of the full set was active somewhere. Unless noted, the call rests on the fitted dose curve; in most records, active means well fitted inhibition curve with a large enough effect (not every such curve was filed as active); inconclusive means small, poorly fitted or top-dose-only effect, or another doubt; inactive means no such curve, though single readings can be large or run the other way. Unless noted, on the % scale 0 is the no-effect control and ±100 the full control effect; potency means the concentration at half of the fitted maximal effect.

SMILES | Tau fibril FP | Tau fluor counter | HPGD inh | KDM4E inh | ALDH1A1 block | Tau ThT inhib
CC1=Nc2ccccc2/C1=C\c1nc(-c2ccc(C(F)(F)F)cc2)oc1O | 3.2% | 11.2µM*[quencher] | -6.8% | 1.7% | 6.0% | 12.6µM*
CC1(C)OC(=O)C(=Cc2ccc(-c3ccc(Cl)c(C(=O)O)c3)o2)C(=O)O1 | -1.5% | 7.2% | / | ? | ? | -3.1%
Cc1ccc(S(=O)(=O)c2nnn3c2nc(NC2CCCCC2)c2sccc23)cc1C | ? | ? | / | / | / | -9.7%
COC(=O)COc1ccc(NC(=O)C2CCCO2)cc1 (centres undefined) | 3.7% | -2.4% | 15.8µM* | -0.4% | ? | -13.2%
O=C(OCc1nc2ccccc2s1)c1cccc(S(=O)(=O)N2CCOCC2)c1 | 3.8% | -18.9% | -18.4% | -2.8% | -6.7% | -11.3%
Cc1ccc(NC(=S)NCc2ccccc2)cc1[N+](=O)[O-] | -20.0% | ? | 12.6µM* | 10.7% | -13.3% | -10.8%
Fc1ccccc1CSc1nnc(-c2cccs2)o1 | -5.1% | -13.1% | 28.2µM* | -17.4% | -1.7% | -8.4%
O=Cc1ccccc1OS(=O)(=O)c1ccccc1 | 3.2% | 6.8% | -5.8% | 0.0% | 12.6µM* | -8.1%
NNC(=O)c1cc2c(s1)CCCCCC2 | 0.9% | -3.4% | -3.6% | 22.1% | 0.355µM* | -5.9%
CCOc1ccc(-c2nc(SCC(=O)Nc3ccc4c(c3)OCCO4)c(-c3ccc(F)cc3)[nH]2)cc1 | -14.0% | 14.1µM*[quencher] | / | / | / | -9.9%
CC(c1ccc(F)cc1)n1c(-c2cccs2)n[nH]c1=S (centres undefined) | -2.9% | -7.9% | / | ? | ? | -4.7%
O=C(CSc1nnc(CNC(=O)c2ccccc2F)o1)Nc1ccc2c(c1)OCCO2 | -13.0% | -6.0% | -9.0% | 2.2% | 10µM* | -14.6%
COc1ccc(-n2nnnc2S(=O)(=O)CC(=O)N2CCCCC2)cc1 | -11.3% | -4.1% | 14.1µM* | -6.9% | 6.31µM* | ?
CC(C)CN(CC(C)C)C1=N/C(=C\c2ccco2)C(=O)N1c1ccccc1 | -8.9% | -23.4% | ? | ? | 12.6µM* | ?
CCCc1c(O)nc(SCCN(CC)CC)n(C(=O)c2ccccc2)c1=O | 0.5% | 1.3% | -9.9% | -1.5% | -14.7% | -4.8%
COc1cccc(NC(=O)Cn2c(CCC(=O)O)ccc2-c2ccc(Cl)cc2)c1 | -6.3% | -21.2% | / | 28.2µM* | 25.1µM* | -19.4%
O=C(OCc1nnc(-c2ccccc2)o1)c1ccco1 | -8.0% | -0.6% | 8.91µM* | -2.9% | ? | -2.8%
CCOC(=O)C1(CCCc2ccccc2)CCN(C(=O)c2ocnc2C)CC1 | -4.3% | -5.9% | / | 5.5% | 0.891µM* | -13.3%
Cn1ncc2c(Nc3cccc(Cl)c3)nc(Nc3cccc(Cl)c3)nc21 | 8.91µM* | ? | ? | ? | 7.2%[13.5 µM] | 15.6%
Cc1ccc(NC(=S)NNC(=O)C2CC2c2ccc(C)cc2)cc1 (centres undefined) | -9.4% | -10.6% | -18.4% | 21.3% | ? | -6.7%
CCC1=Nc2cc(C(=O)NC3CCCC3)ccc2Sc2ccc(Br)cc21 | 1.7% | -6.6% | / | / | / | -8.1%
CC(=O)Nc1ccc(OCCOc2ccc([N+](=O)[O-])cc2)cc1 | -7.1% | -13.8% | / | -15.3% | / | ?
Nc1c(C(=O)c2ccc(Cl)cc2)sc2nsc(SCCN3CCOCC3)c12 | 4.6% | ? | / | -4.2% | / | ?
O=C(NCCc1ccc(Cl)cc1)c1cnc2sc(N3CCOCC3)nn2c1=O | 4.9% | 4.7% | / | / | / | 6.9%
Cn1c(C(C#N)C(=O)c2sc3ccccc3c2Cl)nc2ccccc21 (centres undefined) | ? | -1.1% | / | 0.3% | ? | -8.1%
SMILES | Tau fibril FP | Tau fluor counter | HPGD inh | KDM4E inh | ALDH1A1 block | Tau ThT inhib
C=CC1=C2C=C(C3CC3)N(Cc3ccccc3)C=C2C(=O)C(C)(OC(=O)c2ccco2)C1=O (centres undefined) | 5.9%[11.6 µM] | -3.0%[11.6 µM] | -0.7% | -7.3%[11.4 µM] | 5.2%[13.5 µM] | -13.4%[11.5 µM]
O=S(=O)(NCc1ccc(Cl)cc1)c1ccc2[nH]c3c(c2c1)CCCC3 | 2.0% | 12.6µM*[quencher] | / | / | / | -9.8%
O=C(COC(=O)c1cccc2c1C(=O)c1ccccc1C2=O)NC1CCCCC1 | 12.7% | ? | -16.7% | -0.4% | ? | -20.0%
Cc1cc([N+](=O)[O-])nn1CCCC(=O)Nc1sc2c(c1C(N)=O)CCC(C)C2 (centres undefined) | -1.0% | -13.0% | 15.8µM* | 2.2% | ? | ?
CN(C)c1ccc(CN(C(=O)COc2ccccc2)C2CCS(=O)(=O)C2)cc1 (centres undefined) | 1.7% | -12.7% | -22.0% | -5.4% | 3.98µM* | 1.5%
Cc1ccc2c(c1)C1CN(C)CCC1N2C(=S)NC(=O)c1ccc(Br)cc1 (centres undefined) | -4.0% | -12.8% | / | -5.7% | 14.1µM* | -13.0%
COC(=O)c1oc(-c2ccccc2)nc1C | 2.7% | 5.5% | / | -28.0% | -0.3% | 3.8%
COc1ccc(Cn2c(O)c(C=Nc3ccc(OC)cc3)c3ccccc3c2=O)cc1 | 11.8% | ? | -15.3% | -25.6% | ? | 0.8%
CCOC(=O)c1c(-c2ccc(C)o2)csc1NC(=O)CSc1nnnn1-c1ccccc1 | 0.5% | 3.8% | 11.2µM* | -11.7% | 1.58µM* | -10.0%
Cc1cc(C)c(NC(=O)/C=C\C(=O)O)c(Cl)c1 | 2.9% | 1.9% | -6.4% | -5.3% | ? | -5.4%
CCOc1ccc(CC2NCCc3cc(OCC)c(OCC)cc32)cc1OCC (centres undefined) | ? | -12.3% | / | 35.5µM* | -1.0% | ?
CCOc1ccc(-n2c(C)nc3cc(C(=O)NC4CCCC4)ccc32)cc1 | -2.2% | -15.2% | / | / | / | ?
CCCC(=O)Nc1ccc(Cl)c(NC(=O)c2cccnc2)c1 | 5.8% | -7.8% | -4.0% | -0.1% | 7.3% | -11.4%
Cc1cc(C)n(Cc2ccc(C(=O)O)cc2)n1 | -13.1% | -11.7% | -5.5% | 0.9% | 9.9% | -12.5%
COc1ccc(-n2c(C)cc(/C=N/Nc3nc(N4CCOCC4)nc(N4CCOCC4)n3)c2C)cc1 | -5.9% | 0.6% | -10.1% | ? | ? | ?
CCOc1ccc(-n2c(C)nc3cc(C(=O)NCc4ccc5c(c4)OCO5)ccc32)cc1 | 8.9% | -4.0% | ? | -8.5% | -11.0% | -10.7%
Cc1ccc(CNC(=O)CN2N=C(c3ccccc3)CCC2=O)cc1 | -1.0% | -8.7% | / | / | / | 0.3%
